These results are taken from PubChem BioAssay (Tox21).

A short description of test [1]: A CellTox Green Cytotoxicity Assay to monitor cytotoxicity in HepG2 cells - 8 hour (AID 1224890). Further: nearly all actives have a fitted effect of over 45% in size. A digest of the protocol:
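Real-time, homogeneous cytotoxicity readout: dead-cell DNA staining by CellTox Green in HepG2 monolayers, fluorescence measured at timed intervals up to 40 h of continuous compound exposure.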

Test [2] in a line: qHTS assay to identify small molecule antagonists of the estrogen receptor alpha (ER-alpha) signaling pathway using the BG1 cell line in the presence of 0.1 nM 17-beta-estradiol - cell viability counter screen (AID 1259241). Further: nearly all actives have a fitted effect of over 40% in size. A digest of the protocol:
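Live-cell protease activity (CellTiter-Fluor fluorescence, 30 min) was read in the same wells after VM7Luc4E2 cells had been exposed to compounds with 0.1 nM 17beta-estradiol for 22 hr at 37C.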

Test [3] can be described thus: qHTS assay to identify small molecule antagonists of the androgen receptor (AR) signaling pathway using the MDA cell line in the presence of 0.5 nM R1881 - cell viability counter screen (AID 1259242). Further: nearly all actives have a fitted effect of over 45% in size. The method, boiled down: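 Cytotoxicity toward MDA-kb2 cells is measured by CellTiter-Fluor live-cell protease fluorescence after 16 hr compound exposure at 37C in the presence of 0.5 nM R1881 stimulator.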

Test [4] has as its target Estrogen receptor (Homo sapiens) (UniProt P03372). The experiment in a line: qHTS assay to identify small molecule antagonists of the estrogen receptor alpha (ER-alpha) signaling pathway using the BG1 cell line in the presence of 0.1 nM 17-beta-estradiol (AID 1259244). Further: nearly all actives have a fitted effect of over 50% in size. The method, boiled down: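 After 5 days in hormone-depleted medium (charcoal-stripped serum, no phenol red), VM7Luc4E2 cells were seeded, incubated 24 h, then co-treated with compound and 0.1 nM (final) estradiol for 22 h before luminescence detection.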

Test [5] is described as follows: qHTS assay to identify small molecule phospholipidosis (PLD) inducers (AID 1259344; active means well fitted curve in the direction sought with a large enough effect; an effect the other way counts as inactive or inconclusive). The method, boiled down: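 HepG2 cells on collagen I, attached 4 h at 37 C, were co-treated with compound and LipidTOX Red dye for 24 h at 37 C, then fixed with paraformaldehyde plus Hoechst 33342 and imaged by high-content microscopy for phospholipid accumulation.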
Test [6] is described as follows: qHTS assay to identify small molecule HDAC inhibitors (AID 1259364). Further: top concentration of the series differs between compounds; nearly all actives have a fitted effect of over 45% in size. A digest of the protocol:
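Homogeneous cell-based luminescent assay of endogenous class I/II HDAC activity; HCT-116 cells, 2 h compound exposure, 30 min HDAC-Glo development at RT.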

Test [7] can be described thus: qHTS assay to identify small molecule HDAC inhibitors - cell viability counter screen (AID 1259365). Further: series mostly up to about 92 µM; nearly all actives have a fitted effect of over 50% in size. The method, boiled down: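 HCT-116 (wild type), 1,500 cells/well, overnight 37C/5% CO2; compound in DMSO 2hr; CellTiter-Glo 30min RT; luminescence read.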
A short description of test [8]: qHTS assay to identify small molecule agonists of the sonic hedgehog signaling (Shh) pathway - cell viability counter screen (AID 1259366). Further: nearly all actives have a fitted effect of over 50% in size. A digest of the protocol:
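CellTiter-Fluor fluorescence read-out, 1 hr at 37C, added after 23hr compound exposure. Cells: 3T3 Gli1-Luc, an NIH/3T3 clone with stably integrated Gli1-Luc reporter, plated 4hr before compound.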

Test [9] in a line: qHTS assay to identify small molecule antagonists of the sonic hedgehog signaling (Shh) pathway - cell viability counter screen (AID 1259367). Further: nearly all actives have a fitted effect of over 55% in size. The method, boiled down:
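NIH/3T3-derived Gli1-Luc reporter cells (2,000 per well) rested 4 hr at 37 C, then received DMSO compounds plus conditioned medium. After 23 hr of treatment, CellTiter-Fluor was added for 1 hr at 37C and fluorescence read.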

A short description of test [10]: qHTS assay to identify small molecule agonists of the sonic hedgehog signaling (Shh) pathway (AID 1259368; calls by dose curve;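 further: NIH/3T3-derived 3T3Gli1-Luc cells carrying a stable Gli1-driven firefly luciferase reporter; series mostly up to about 92 µM; nearly all actives have a fitted effect of over 15% in size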). A digest of the protocol:
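Steps: seed 3T3 Gli1-Luc cells, incubate 4 hr at 37 C, pin-transfer compounds in DMSO alongside a positive control, incubate 24 hr, add luciferase detection reagent, wait 30 min at room temperature, read luminescence.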

Test [11] can be described thus: qHTS assay to identify small molecule agonists of the androgen receptor (AR) signaling pathway in the presence of an antagonist - cell viability counter screen (AID 1259379).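 Further: MDA-kb2 human breast cancer cells carrying an MMTV luciferase reporter; series mostly up to about 92 µM; nearly all actives have a fitted effect of over 25% in size.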 The method, boiled down:
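Fluorescence from CellTiter-Fluor, added after 15 hr and read 1 hr later, gave cell viability. Cells were MDA-kb2 exposed to compounds (15 concentrations) in the presence of 3.0uM nilutamide at 37C, 0% CO2.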

Test [12] is described as follows: qHTS assay to identify small molecule agonists of the estrogen receptor beta (ER-beta) signaling pathway - cell viability counter screen (AID 1259380). Further: nearly all actives have a fitted effect of over 30% in size. Further: potency means the concentration at half of the fitted maximal effect. The method, boiled down:
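Same-well viability counter screen. Cells: ER-beta-UAS-bla HEK293T, plated 6 hr before compound, in 2% charcoal-stripped FBS. Compound exposure 16 hr, 37C; viability by CellTiter-Glo luminescence after 30 min at room temperature.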

Test [13] can be described thus: qHTS assay to identify small molecule antagonists of the estrogen receptor beta (ER-beta) signaling pathway - cell viability counter screen (AID 1259382). Further: series mostly up to about 92 µM; nearly all actives have a fitted effect of over 55% in size. The method, boiled down:
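Following a 6 hr plating period, HEK293T cells carrying a UAS-driven beta-lactamase reporter under ER-beta control received compounds and 1nM E2 (final). After 16 hr at 37C and 2 hr substrate loading, CellTiter-Glo luminescence indicated viability.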

For test [14], the target named is Estrogen receptor (Homo sapiens) (UniProt P03372). The experiment in a line: qHTS assay to identify small molecule agonists of the estrogen receptor alpha (ER-alpha) signaling pathway in the presence of an antagonist (AID 1259383; calls by dose curve; further: top concentration of the series differs between compounds; nearly all actives have a fitted effect of over 15% in size). A digest of the protocol:
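Cells are hormone-deprived for 5 days (charcoal-stripped FBS, no phenol red), plated for 24hr, spiked with 10.0nM ICI-182,780, then dosed at 15 concentrations. After 22hr at 37C, ONE-Glo luminescence reports ERE-luciferase activity.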

Test [15] in a line: qHTS assay to identify small molecule agonists or antagonists of the thyroid stimulating hormone receptor (TSHR) signaling pathway - wild type cell line counter screen (AID 1259384; calls by dose curve). The method, boiled down:
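Wild-type HEK293 cells were plated 18 h at 37 C/5% CO2, pin-dosed with compound plus Ro20-1724 medium, held 30 min at room temperature, then given cAMP-d2 and anti-cAMP-cryptate; fluorescence was read after 1 h. Fifteen concentrations, triplicate.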

Test [16] is described as follows: qHTS assay to identify small molecule antagonists of the sonic hedgehog signaling (Shh) pathway (AID 1259369; calls by dose curve; further: nearly all actives have a fitted effect of over 45% in size; further: potency means the concentration at half of the fitted maximal effect). A digest of the protocol:
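Inhibition of Shh signalling is measured as reduced Gli1-response-element firefly luciferase output in an NIH/3T3-derived stable reporter clone stimulated with conditioned medium for 24hr.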

In test [17] the target is Estrogen receptor beta (Homo sapiens) (UniProt Q92731). The experiment in a line: qHTS assay to identify small molecule agonists of the estrogen receptor beta (ER-beta) signaling pathway (AID 1259377; active means well fitted activation curve with a large enough effect in the signal ratio in the repeat runs, not every such curve was filed as active; the % refers to the signal ratio). The method, boiled down:
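Beta-lactamase reporter readout: fluorescence of LiveBLAzer B/G FRET substrate after 2 h at room temperature, following 16 h compound treatment of ER-beta-UAS-bla HEK293T cells at 37C in 2% charcoal-stripped FBS medium.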

The target is the same in test [18]. Put plainly: qHTS assay to identify small molecule antagonists of the estrogen receptor beta (ER-beta) signaling pathway (AID 1259378; active means well fitted inhibition curve with a large enough effect in the signal ratio in the repeat runs, not every such curve was filed as active; the % refers to the signal ratio). The method, boiled down: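 ER-beta-UAS-bla HEK293T (GripTite) cells in 2% charcoal-stripped FBS medium were preincubated 6 hr at 37C, dosed with compound, then stimulated with 1 nM E2 (final) for 16 hr; beta-lactamase reporter read by B/G FRET fluorescence after 2 hr substrate loading.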

Values without a mark were called inactive. Records with an inconclusive call do not appear. The source made the active and inactive calls. Unless noted, the call rests on the fitted dose curve; in most records, active means well fitted curve in the direction sought with a large enough effect in the repeat runs; inconclusive means weak or mixed curves; inactive means no such curve, though single readings can be large; an effect the other way counts as inactive or inconclusive.
On the % scale 0 is the no-effect control and ±100 the full control effect.

Estrogen receptor beta (Homo sapiens), sequence (Q92731 whole entry, looked up): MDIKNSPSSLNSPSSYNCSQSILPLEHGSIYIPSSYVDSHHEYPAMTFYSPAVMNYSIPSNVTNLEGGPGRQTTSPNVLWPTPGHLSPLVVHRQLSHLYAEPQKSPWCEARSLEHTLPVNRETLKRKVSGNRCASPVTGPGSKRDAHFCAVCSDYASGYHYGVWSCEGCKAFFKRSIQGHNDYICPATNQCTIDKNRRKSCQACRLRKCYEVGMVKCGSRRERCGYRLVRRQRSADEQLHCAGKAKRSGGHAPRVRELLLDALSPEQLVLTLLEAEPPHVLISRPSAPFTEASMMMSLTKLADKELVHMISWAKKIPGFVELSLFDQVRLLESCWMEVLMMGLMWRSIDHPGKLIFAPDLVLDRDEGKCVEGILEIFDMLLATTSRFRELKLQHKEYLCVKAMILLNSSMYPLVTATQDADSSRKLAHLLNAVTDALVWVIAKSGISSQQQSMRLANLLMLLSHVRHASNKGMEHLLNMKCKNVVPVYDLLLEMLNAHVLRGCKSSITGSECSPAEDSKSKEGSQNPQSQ
Estrogen receptor (Homo sapiens), sequence (P03372 whole entry, looked up): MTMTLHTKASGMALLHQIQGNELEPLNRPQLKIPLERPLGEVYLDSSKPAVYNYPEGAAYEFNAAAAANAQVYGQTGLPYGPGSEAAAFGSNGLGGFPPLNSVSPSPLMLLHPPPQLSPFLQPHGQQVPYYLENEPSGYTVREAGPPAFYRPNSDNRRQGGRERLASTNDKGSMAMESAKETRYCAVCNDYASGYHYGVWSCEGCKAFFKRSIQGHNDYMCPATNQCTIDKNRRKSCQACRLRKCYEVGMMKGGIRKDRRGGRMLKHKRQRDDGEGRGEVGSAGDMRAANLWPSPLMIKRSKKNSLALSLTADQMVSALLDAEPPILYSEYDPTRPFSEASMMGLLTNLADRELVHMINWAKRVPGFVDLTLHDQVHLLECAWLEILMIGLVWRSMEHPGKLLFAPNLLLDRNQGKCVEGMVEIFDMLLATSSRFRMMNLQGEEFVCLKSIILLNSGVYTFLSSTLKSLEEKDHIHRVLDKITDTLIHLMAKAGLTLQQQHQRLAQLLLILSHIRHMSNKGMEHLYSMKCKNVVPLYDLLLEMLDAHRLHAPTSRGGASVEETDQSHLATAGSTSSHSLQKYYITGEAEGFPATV

Take `COc1ccc2nc(S(=O)Cc3ncc(C)c(OC)c3C)[nH]c2c1` (stereo not given): the Potency entry in test [1], in [2], in test [3], in test [4], in test [5] and in [6] was “inactive” throughout. For the same compound, the Potency result in test [7], in test [8], in [9], in [10], in [11] and in [12] was “inactive” in each case. Also, the Potency result in test [13], in test [14] and in test [15] was “inactive” throughout.
For `Cc1ccc(Nc2c(F)cccc2Cl)c(CC(=O)O)c1`, the Potency result in [1], in [2], in test [3], in test [4], in test [5] and in test [6] was “inactive” in each case. Also, the Potency result in test [7], in [8], in [9], in test [10], in test [16] and in test [11] was “inactive” each time. Further, in test [14], the Potency entry was “inactive”. Besides, in test [12], the Potency was 26.6 µM (active).
`Cc1ccc(S(=O)(=O)NC(=O)NC2CCCCC2)cc1`: the Potency entry in test [1], in [2], in test [3], in [4], in test [5] and in test [7] was “inactive” each time. The Potency entry in test [8], in [9], in test [10], in [16], in test [17] and in test [18] was “inactive” throughout. In addition, the Potency entry in [11], in test [12], in test [13], in test [14] and in test [15] was “inactive” throughout.
Consider `CC12CC3CC(C)(C1)CC(N)(C3)C2`, for which the Potency entry in test [1], in [2], in test [3], in [4], in test [5] and in [6] was “inactive” in each case. Moreover, the Potency entry in test [7], in test [9], in test [10], in test [17], in test [18] and in test [11] was “inactive” in each case. Also, the Potency result in test [12], in test [13], in [14] and in test [15] was “inactive” in each case. Also, the Potency in [16] is 16.8 µM (active).
Turning to `COC1CCC=CO1` (stereo not given), the Potency entry in [1], in [2], in test [3], in test [4], in test [6] and in test [7] was “inactive” each time. Moreover, the Potency entry in [8], in [9], in test [10], in test [16], in [17] and in test [18] was “inactive” each time. Moreover, the Potency entry in [11], in [12], in test [13], in test [14] and in [15] was “inactive” each time.
For `c1ccc2sc(SSc3nc4ccccc4s3)nc2c1`, the cytotoxicity increase in test [1] was 0.594% [at 15.8 µM]. For the same compound, the activity change, negative = cytotoxicity in [2] is 8.69% [at 19 µM]; in [7], 0.0537% [at 19 µM]; in [11], 5.77% [at 19 µM]; in test [12], -1.6% [at 19 µM]; in test [13], -0.0017% [at 19 µM]. Further, the viability change, negative = cytotoxic was 8.85% [at 19 µM] in [3], 21.7% [at 19 µM] in [8] and 7.43% [at 19 µM] in [9]. Also, the activity change, negative = inhibition in [4] is 1.45% [at 19 µM]; in [6], -21.4% [at 19 µM]; in test [16], 7.11% [at 19 µM]. The Potency entry in [5] is “inactive”. The activity change in [10] was 1.97% [at 18.9 µM, hits give high values]. Moreover, the activation in test [14] was 2.07% [at 19 µM]. Besides, the cAMP activity change in [15] was 2.9% [at 18.9 µM, hits give high values].
For `CC(C)(C)NCC(O)COc1cccc2c1C[C@H](O)[C@H](O)C2` (stereo not given in full), the Potency result in [1], in [2], in [3], in test [4], in [5] and in test [7] was “inactive” in each case. For the same compound, the Potency entry in test [8], in [9], in test [10], in test [16], in test [18] and in [11] was “inactive” in each case. For the same compound, the Potency entry in test [12], in test [13], in test [14] and in test [15] was “inactive” throughout.
On to `CCCCCCCCCCCC(=O)OCC(O)CO` (stereo not given), for which the Potency entry in test [1], in test [2], in [3], in test [4], in [5] and in test [7] was “inactive” throughout. For the same compound, the Potency entry in [8], in test [9], in test [10], in test [16], in test [17] and in test [11] was “inactive” throughout. For the same compound, in test [14], the Potency entry is “inactive”.
